Growth data for 13 compounds are collected here from PubChem BioAssay (NCI).

Test systems include NCI-H23 lung; NCI-H226 lung; NCI-H322M lung; HOP-62 NSCLC; NCI-H460 lung; HOP-92 NSCLC; NCI-H522 lung; A549/ATCC NSCLC; 786-0 renal; COLO 205 colon.
What all share (test): NCI-60 one-dose screen, 48 h (100 = growth as untreated, 0 = no growth, -100 = all killed)
What all share (settings): 10 µM unless noted

About 83,000 compounds went through this panel and 20% of them were active in at least one assay; those are over-represented in the sample as a whole.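 For each line, cells grew in 96-well plates with the test compound present at a single concentration for 48 hours.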 Unmarked numbers belong to inactive results. Activity calls are given as the source filed them. The calls were made as follows: active = growth percent below 10; inactive = the rest.

Consider `O=c1oc2ccc([N+](=O)[O-])cc2cc1Br`, for which the growth is 107% in the test with NCI-H23 lung; 98.4% with NCI-H226 lung; 108% with NCI-H322M lung; 104% with HOP-62 NSCLC; 107% in the test on NCI-H460 lung; 83.7% in the test on HOP-92 NSCLC. For the same compound, the growth with NCI-H522 lung is 97.9%; in the test with A549/ATCC NSCLC, 108%; in the test on 786-0 renal, 112%; in the test on COLO 205 colon, 105%.
Regarding `N#Cc1cccc(-c2c(-c3ccc4ccccc4c3)oc3ccccc3c2=O)c1`, the growth with NCI-H23 lung is 60.7%; in the test with NCI-H226 lung it was 71.2%; with NCI-H322M lung, 64.6%; in the test with HOP-62 NSCLC, 41.5%; in the test with NCI-H460 lung, 17.9%; in the test on HOP-92 NSCLC, 51.8%. Further, the growth is 10.5% in the test with NCI-H522 lung, 34.9% in the test on A549/ATCC NSCLC, 35.5% in the test with 786-0 renal and 36.7% with COLO 205 colon.
As for `Cc1nnc(-n2c(O)cc(=O)n(-c3ccccc3)c2=S)nc1/C=C/c1ccc(N(C)C)cc1`, the growth is 60.9% with NCI-H23 lung; 61.2% with NCI-H226 lung; 50.5% in the test with NCI-H322M lung; 39.2% in the test on HOP-62 NSCLC; 62.4% in the test on NCI-H460 lung; 43.7% with HOP-92 NSCLC. For the same compound, the growth was 19.2% with NCI-H522 lung, 51.2% in the test with A549/ATCC NSCLC, 49.5% with 786-0 renal and 39.7% in the test on COLO 205 colon.
For `COc1cc2c(c(OC)c1OC)C(=O)CC(c1cccc(NC(=O)c3ccc(Br)cc3)c1)O2` (stereo not given), the growth in the test with NCI-H23 lung was 51.2%; in the test with NCI-H226 lung, 49.2%; in the test with NCI-H322M lung, 72.5%; with HOP-62 NSCLC it was 47.2%; in the test with NCI-H460 lung, 57%; in the test on HOP-92 NSCLC it was 25.7%. Further, the growth in the test on NCI-H522 lung was 9.27% (active); in the test on A549/ATCC NSCLC it was 48.6%; in the test on 786-0 renal, 78.1%; with COLO 205 colon, 55.5%.
`CN1CCN(C(=O)OCc2ccc3c(Cl)cc(Cl)c(O)c3n2)CC1`: the growth was 59.6% in the test on NCI-H23 lung; 98.3% with NCI-H226 lung; 60% in the test with NCI-H322M lung; 45.9% in the test on HOP-62 NSCLC; 66.8% with NCI-H460 lung; 71.1% with HOP-92 NSCLC. The growth was 79.6% in the test on NCI-H522 lung, 62.5% in the test on A549/ATCC NSCLC, 86.6% with 786-0 renal and 107% with COLO 205 colon.
Turning to `Cn1cc(-c2nc(-c3c[nH]c4ccncc34)cs2)c2ccccc21`, the growth with NCI-H23 lung is 86%; with NCI-H226 lung, 87.6%; in the test on NCI-H322M lung, 82.5%; in the test with HOP-62 NSCLC, 60.4%; in the test with NCI-H460 lung it was -37.7% (active); in the test with HOP-92 NSCLC it was 53.9%. Besides, the growth with NCI-H522 lung is 66.8%; with A549/ATCC NSCLC, 42.1%; in the test on 786-0 renal, 77.3%; with COLO 205 colon it was -67.3% (active).
With `Cc1ccc2c3c(c(=O)[nH]c2c1)C1(C(C#N)=C(N)O3)c2cc(Br)ccc2-c2ccc(Br)cc21`, the growth in the test with NCI-H23 lung is 6.8% (active); in the test with NCI-H226 lung, -17% (active); with NCI-H322M lung, 16.5%; in the test on HOP-62 NSCLC, -27.5% (active); with NCI-H460 lung, -56.5% (active); with HOP-92 NSCLC, -10.8% (active). The growth with NCI-H522 lung was -8.2% (active); with A549/ATCC NSCLC, -42.4% (active); with 786-0 renal it was -19.5% (active); with COLO 205 colon it was -51.8% (active).
On to `Oc1c(Cl)cc(Cl)c2ccc(Cn3cc(-c4cc(C(F)(F)F)cc(C(F)(F)F)c4)nn3)nc12`, for which the growth in the test with NCI-H23 lung is 77.3%; in the test with NCI-H226 lung, 82.1%; in the test on NCI-H322M lung, 103%; in the test on HOP-62 NSCLC, 101%; in the test on NCI-H460 lung, 101%; in the test on HOP-92 NSCLC, 24.8%. Also, the growth in the test on NCI-H522 lung was -39.4% (active); in the test with A549/ATCC NSCLC, 95.5%; with 786-0 renal it was 97.3%; with COLO 205 colon, 66.4%.
Turning to `O=C1Nc2ccccc2/C1=C\c1nc(-c2ccccc2)n2ccccc12`, the growth in the test with NCI-H23 lung was 85%; in the test with NCI-H226 lung, 91%; in the test with NCI-H322M lung, 92%; in the test on HOP-62 NSCLC, 92.9%; in the test on NCI-H460 lung, 94.4%; in the test with HOP-92 NSCLC, 121%. Also, the growth was 77.7% with NCI-H522 lung, 92.7% in the test on A549/ATCC NSCLC, 99.4% in the test with 786-0 renal and 110% in the test with COLO 205 colon.
With `O=C(CSc1nc2ccc([N+](=O)[O-])cc2[nH]1)Nc1cccc(C(F)(F)F)c1`, the growth is 1.74% (active) in the test with NCI-H23 lung; 10.8% in the test with NCI-H226 lung; 50.1% in the test with NCI-H322M lung; 27.6% in the test on HOP-62 NSCLC; 14.4% in the test with NCI-H460 lung; -28.9% (active) in the test on HOP-92 NSCLC. Besides, the growth in the test on NCI-H522 lung was 3.44% (active); with A549/ATCC NSCLC, 23.2%; in the test with 786-0 renal, 23.9%; with COLO 205 colon, 16.8%.
For `CCS/C(Nc1ccccc1)=C(\C#N)C(=O)N/N=C/c1ccc(Cl)cc1Cl`, the growth in the test on NCI-H23 lung was 41.3%; with NCI-H226 lung, 37.7%; in the test on NCI-H322M lung, 70.9%; with HOP-62 NSCLC, 36.7%; in the test with NCI-H460 lung, 8.05% (active); in the test on HOP-92 NSCLC, 29.2%. Further, the growth with NCI-H522 lung was 1.02% (active); in the test on A549/ATCC NSCLC it was 38.3%; with 786-0 renal it was 31.8%; with COLO 205 colon, 28.4%.
Regarding `CCOc1ccc(NC(=O)CSc2oc(-c3ccccc3)nc2S(=O)(=O)c2ccc(F)cc2)cc1`, the growth in the test with NCI-H23 lung is 65.8%; in the test on NCI-H226 lung, 80.2%; in the test with NCI-H322M lung, 75.5%; in the test with HOP-62 NSCLC it was 58.2%; in the test on NCI-H460 lung, 53.9%; in the test with HOP-92 NSCLC, 31.1%. For the same compound, the growth is 67.8% in the test on NCI-H522 lung, 46% in the test with A549/ATCC NSCLC, 45.5% in the test with 786-0 renal and 93.2% in the test on COLO 205 colon.
With `CCOC(=O)C#Cc1c(C(=O)OCC)nnn1[C@@H]1O[C@H](CO)[C@H]2OC3(CCCCC3)O[C@H]21`, the growth in the test with NCI-H23 lung is 93.9%; with NCI-H226 lung, 80.7%; with NCI-H322M lung, 98%; with HOP-62 NSCLC, 110%; with NCI-H460 lung it was 98.5%; with HOP-92 NSCLC, 54.5%. For the same compound, the growth in the test on NCI-H522 lung is -25.2% (active); with A549/ATCC NSCLC, 95.2%; in the test on 786-0 renal it was 66.9%; in the test with COLO 205 colon, -27.2% (active).
